This is an account of results in the supplement of paper PMC6522484.

± gives the standard deviation of the averaged measurements.

The subject of experiment [1] is DLD1. Description: cell viability (CellTiter-Glo) relative to plate median (fraction of plate median); higher = more viable cells. To be noted: 5 µM; treatment time 24 h; reporter: 7TFP. Summed up:
(§1)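 Luminescence, normalised well by well to the plate median, is tabulated as a mean of independent replicates. There were two replicates, run on colorectal cancer lines stably transduced with lentiviral TCF/Wnt firefly luciferase reporters and dosed with library compounds at a final 5 µM for 24 h. Readouts were firefly luciferase or CellTiterGlo on parallel plates.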

The test system of experiment [2] is HCT116. The experiment is described as above. To be noted: 5 µM; treatment time 24 h; reporter: TCF4/Wnt. Summed up:
as §1

Experiment [3] deals with SW480. The description is as above. Particulars: 5 µM; treatment time 24 h; reporter: 7TFP. Summed up: as §1
Experiment [4] relates to DLD1. Description: TCF/Wnt firefly luciferase reporter signal relative to plate median (fraction of plate median); higher = higher Wnt reporter signal. To be noted: 5 µM; treatment time 24 h; reporter: 7TFP. Summed up:
as §1
For orientation: In a reporter assay the amount or activity of a reporter protein is the signal.

The test system of experiment [5] is SW480. Described as above. To be noted: 5 µM; treatment time 24 h; reporter: 7TFP. Summed up:
as §1

Experiment [6] has as its system DLD1. Description: cell viability (CellTiter-Glo) relative to plate median (fraction of plate median); higher = more viable cells. Particulars: 10 µM, treatment time 24 h. Summed up:
(§2)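 Each value averages two independent replicates in which the well signal was normalised to the plate median (webcellHTS2, additive, without log transformation). The signal was firefly luciferase or CellTiterGlo luminescence, read on parallel plates with a Tecan F500. The cells were colorectal cancer lines with stable lentiviral TCF/Wnt firefly luciferase reporters in 384-well plates, dosed 24 h after seeding with kinase inhibitor library compounds at a final 10 µM for 24 h.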
A general note: In ATP-based viability assays light output follows the ATP content of the culture.

For experiment [7], the system named is HCT116. Described as above. To be noted: 10 µM; treatment time 24 h; reporter: TCF4/Wnt. Summed up: as §2
The subject of experiment [8] is SW480. Described as above. Particulars: 10 µM; treatment time 24 h; reporter: 7TFP. Summed up: as §2
In experiment [9] the test system is DLD1. Description: TCF/Wnt firefly luciferase reporter signal relative to plate median (fraction of plate median); higher = higher Wnt reporter signal. Particulars: 10 µM, treatment time 24 h. Summed up:
as §2

In experiment [10] the test system is HCT116. The description is as above. To be noted: 10 µM; treatment time 24 h; reporter: TCF4/Wnt. Summed up: as §2
Experiment [11] has as its system SW480. The description is as above. Particulars: 10 µM; treatment time 24 h; reporter: 7TFP. Summed up:
as §2

Turning to `C[C@@H]1[C@H](O)[C@@H](C)/C=C/C=C/C=C/C=C/C=C/C=C/C=C/[C@H](O[C@@H]2O[C@H](C)[C@@H](O)[C@H](N)[C@@H]2O)C[C@@H]2O[C@](O)(C[C@@H](O)C[C@@H](O)[C@H](O)CC[C@@H](O)C[C@@H](O)CC(=O)O[C@H]1C)C[C@H](O)[C@H]2C(=O)O`, the cell viability worked out at 1.04 ± 0.076 in the experiment with DLD1 [1], 1 ± 0.096 with HCT116 [2] and 1.02 ± 0.089 with SW480 [3]. Besides, the “TCF/Wnt firefly luciferase reporter signal” value in the experiment on DLD1 [4] came out at 1.06 ± 0.14; with SW480 [5], 1.01 ± 0.018.

Consider `Cc1[nH]c(/C=C2\C(=O)Nc3ccc(S(=O)(=O)N(C)c4cccc(Cl)c4)cc32)c(C)c1C(=O)N1CCN(C)CC1`, for which the cell viability was 1.13 in the experiment with DLD1 [6] (reporter: 7TFP), 1.04 ± 0.066 in the experiment on DLD1 [6] (reporter: TCF4/Wnt), 1.09 ± 0.13 in the experiment with HCT116 [7] and 1.06 ± 0.11 in the experiment on SW480 [8]. Moreover, the “TCF/Wnt firefly luciferase reporter signal” value in the experiment on DLD1 [9] (reporter: 7TFP) came to 0.858 ± 0.37; in the experiment with DLD1 [9] (reporter: TCF4/Wnt), 0.954 ± 0.14; in the experiment with HCT116 [10] it was 0.756 ± 0.098; in the experiment with SW480 [11] it was 0.964 ± 0.065.

As to `CCCCCCOc1ccccc1C(N)=O`, the cell viability came to 0.9695 ± 0.0078 in the experiment with DLD1 [1], 0.954 with HCT116 [2] and 0.962 ± 0.041 in the experiment with SW480 [3]. The “TCF/Wnt firefly luciferase reporter signal” value in the experiment with DLD1 [4] stood at 1.09 ± 0.21; in the experiment on SW480 [5], 1.11 ± 0.13.

As for `Cc1c(C(=O)O)c(O)cc2c1C(=O)c1c(O)c([C@@H]3O[C@H](CO)[C@@H](O)[C@H](O)[C@H]3O)c(O)c(O)c1C2=O`, the values for the cell viability with DLD1 [1], with HCT116 [2] and with SW480 [3] were 0.97 ± 0.032, 1.01 ± 0.089 and 0.9855 ± 0.0078, respectively. Besides, the “TCF/Wnt firefly luciferase reporter signal” value in the experiment on DLD1 [4] worked out at 1.08 ± 0.17; in the experiment on SW480 [5] it was 1.07 ± 0.14.

For the compound `CC(=O)OCC(=O)[C@@]1(O)[C@@H](C)C[C@H]2[C@@H]3CCC4=CC(=O)C=C[C@]4(C)[C@@]3(F)[C@@H](O)C[C@@]21C`, the figures for the cell viability in the experiment on DLD1 [1], in the experiment on HCT116 [2] and with SW480 [3] were 1.04 ± 0.014, 1.17 ± 0.11 and 1 ± 0.026, respectively. For the same compound, the “TCF/Wnt firefly luciferase reporter signal” value in the experiment on DLD1 [4] is 0.989 ± 0.011; in the experiment on SW480 [5], 0.876 ± 0.14.

With `CC(=O)N[C@@H](Cc1c[nH]c2ccccc12)C(=O)O`, the cell viability with DLD1 [1] came out at 0.953 ± 0.0014; in the experiment with HCT116 [2], 0.955 ± 0.093; with SW480 [3], 0.985 ± 0.021. Moreover, the “TCF/Wnt firefly luciferase reporter signal” value in the experiment on DLD1 [4] came to 0.905 ± 0.1; in the experiment with SW480 [5] it was 0.961 ± 0.016.

In the case of `C[C@H](CS)C(=O)N1CCC[C@H]1C(=O)O`, the cell viability in the experiment with DLD1 [1] was 1.04 ± 0.097; with HCT116 [2], 1.02 ± 0.1; with SW480 [3] it was 1.09 ± 0.014. Moreover, the results for the “TCF/Wnt firefly luciferase reporter signal” value in the experiment on DLD1 [4] and in the experiment on SW480 [5] were 1.04 ± 0.042 and 1.06 ± 0.021, respectively.

For `O=c1cc(-c2ccccc2)oc2cc(O)c(O)c(O)c12`, the figures for the cell viability with DLD1 [1], in the experiment with HCT116 [2] and with SW480 [3] were 1.08 ± 0.021, 1.06 ± 0.042 and 1.12 ± 0.035, respectively. The “TCF/Wnt firefly luciferase reporter signal” value was found to be 0.927 ± 0.073 with DLD1 [4] and 1.02 ± 0.037 in the experiment with SW480 [5].

For the compound `CC1=CCc2c(cc3oc(C)cc(=O)c3c2O)OC1`, the cell viability is 1 ± 0.084 in the experiment on DLD1 [1], 1.02 ± 0.033 in the experiment with HCT116 [2] and 1.06 ± 0.071 in the experiment with SW480 [3]. Further, the figures for the “TCF/Wnt firefly luciferase reporter signal” value with DLD1 [4] and in the experiment on SW480 [5] were 1.18 ± 0.15 and 1.11 ± 0.085, respectively.

`CC(=O)Nc1ccccc1`: the cell viability is 0.977 ± 0.02 in the experiment on DLD1 [1], 0.97 ± 0.043 in the experiment with HCT116 [2] and 0.966 ± 0.0042 in the experiment on SW480 [3]. Besides, the results for the “TCF/Wnt firefly luciferase reporter signal” value in the experiment on DLD1 [4] and in the experiment with SW480 [5] were 1.05 ± 0.11 and 0.975 ± 0.028, respectively.

As to `O=C(O)[C@]1(Cc2cccc(Nc3nccs3)n2)CC[C@@H](Oc2cccc(Cl)c2F)CC1`, the cell viability stood at 1.08 ± 0.092 with DLD1 [6] (reporter: 7TFP), 1.02 ± 0.014 in the experiment on DLD1 [6] (reporter: TCF4/Wnt), 0.959 ± 0.057 with HCT116 [7] and 1.14 ± 0.014 in the experiment with SW480 [8]. The “TCF/Wnt firefly luciferase reporter signal” value in the experiment on DLD1 [9] (reporter: 7TFP) stood at 0.824 ± 0.061; with DLD1 [9] (reporter: TCF4/Wnt), 0.857 ± 0.2; in the experiment with HCT116 [10], 0.568 ± 0.44; in the experiment with SW480 [11], 0.742 ± 0.0071.

Consider `CCCCCCCCCCCCc1ccc(S(=O)(=O)Nc2nncs2)cc1`, for which the cell viability was found to be 1.03 ± 0.05 in the experiment with DLD1 [6] (reporter: 7TFP), 0.966 ± 0.037 with DLD1 [6] (reporter: TCF4/Wnt), 1.16 ± 0.035 in the experiment on HCT116 [7] and 0.91 ± 0.016 with SW480 [8]. The “TCF/Wnt firefly luciferase reporter signal” value is 0.981 ± 0.041 in the experiment with DLD1 [9] (reporter: 7TFP), 1.14 ± 0.18 in the experiment on DLD1 [9] (reporter: TCF4/Wnt), 1.21 ± 0.16 in the experiment on HCT116 [10] and 0.959 ± 0.12 with SW480 [11].

Regarding `CCOC(=O)CCC(=O)O[C@H]1[C@H](O[C@@H]2[C@@H](C)[C@H](O[C@H]3C[C@@](C)(OC)[C@@H](O)[C@H](C)O3)[C@@H](C)C(=O)O[C@H](CC)[C@@](C)(O)[C@H](O)[C@@H](C)C(=O)[C@H](C)C[C@@]2(C)O)O[C@H](C)C[C@@H]1N(C)C`, the values for the cell viability in the experiment with DLD1 [1], with HCT116 [2] and with SW480 [3] were 1.065 ± 0.0071, 1.01 ± 0.096 and 1.01 ± 0.021, respectively. For the same compound, the “TCF/Wnt firefly luciferase reporter signal” value in the experiment on DLD1 [4] turned out to be 1.005 ± 0.0071; in the experiment with SW480 [5], 0.94 ± 0.025.

In the case of `O=C(O)[C@H](O)[C@@](O)(Cc1ccc(O)cc1)C(=O)O`, the cell viability came out at 0.954 ± 0.08 in the experiment on DLD1 [1], 0.962 ± 0.082 with HCT116 [2] and 0.955 ± 0.021 in the experiment on SW480 [3]. The entries for the “TCF/Wnt firefly luciferase reporter signal” value with DLD1 [4] and in the experiment with SW480 [5] were 1.005 ± 0.0071 and 0.923 ± 0.11, respectively.

In the case of `CC1(C)S[C@@H]2[C@H](N3C(=O)[C@@H](c4ccccc4)NC3(C)C)C(=O)N2[C@H]1C(=O)O`, the cell viability is 1.05 ± 0.079 in the experiment with DLD1 [1], 1.055 ± 0.0071 in the experiment on HCT116 [2] and 1.08 ± 0.071 in the experiment with SW480 [3]. The entries for the “TCF/Wnt firefly luciferase reporter signal” value in the experiment on DLD1 [4] and with SW480 [5] were 1.15 ± 0.042 and 1.09 ± 0.014, respectively.
